Records with an inconclusive call do not appear. Calls of active or inactive are those of the source. Unless noted, the call rests on the fitted dose curve.
Columns and labels:
[1] = qHTS assay to identify small molecule agonists of the vitamin D receptor (VDR) signaling pathway - cell viability counter screen (AID 743224; active means well fitted curve in the direction sought with a large enough effect in the repeat runs; an effect the other way counts as inactive or inconclusive; further: series mostly up to about 63 µM; nearly all actives have a fitted effect of over 50% in size)
Method in brief: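 Counter screen for cytotoxicity: VDR-bla cells at 2,000 cells/well, 16 h compound exposure, then CellTiter-Glo luminescence after the beta-lactamase measurement.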

[2] = qHTS assay to identify small molecule antagonists of the vitamin D receptor (VDR) signaling pathway - cell viability counter screen (AID 743225; active means well fitted curve in the direction sought with a large enough effect in the repeat runs; an effect the other way counts as inactive or inconclusive; further: nearly all actives have a fitted effect of over 50% in size)
Method in brief: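 Read-out: CellTiter-Glo luminescence measured 30 min after reagent addition at room temperature. Cells were VDR-bla HEK 293T exposed 16 h at 37C, 5% CO2, to compound with 3 nM final calcitriol agonist.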

[3] = qHTS assay to identify small molecule agonists of the NFkB signaling pathway (AID 1159509; active means well fitted curve in the direction sought with a large enough effect in the signal ratio in the repeat runs, not every such curve was filed as active; the % refers to the signal ratio; further: series mostly up to about 61 µM)
Method in brief: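 Beta-lactamase reporter assay run in quantitative high-throughput format on an NF-kB-responsive ME-180 line, with 5 hr compound treatment and a FRET-based blue/green fluorescence readout.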

[4] = qHTS assay to identify small molecule agonists of the NFkB signaling pathway - cell viability counter screen (AID 1159515); further: series mostly up to about 61 µM; nearly all actives have a fitted effect of over 55% in size
Method in brief: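 Counter screen run alongside the NFkB-bla agonist assay: ME-180 reporter cells exposed to compounds for 5 hr, then lysed with CellTiter-Glo in the same wells. Luminescence, read after 30 min, reflects viable cells.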

[5] = qHTS assay to identify small molecule agonists of the endoplasmic reticulum stress response signaling pathway (AID 1159516; active means well fitted activation curve with a large enough effect in the signal ratio in the repeat runs, not every such curve was filed as active; the % refers to the signal ratio)
Method in brief: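 For this screen, HeLa cells stably carrying beta-lactamase under the ER stress response element received test compounds, positive controls or DMSO for 5 hr at 37 C; B/G FRET substrate was then added and dual-wavelength emission recorded.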

[6] = qHTS assay to identify small molecule antagonists of the retinoid-related orphan receptor gamma (ROR-gamma) signaling pathway - cell viability counter screen (AID 1159520; active means well fitted curve in the direction sought with a large enough effect in the repeat runs; an effect the other way counts as inactive or inconclusive; further: nearly all actives have a fitted effect of over 50% in size)
Method in brief: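 Tet-on ROR gamma CHO cells were given compounds for 2 hr, then doxycycline hyclate at 1 uM final, and incubated 16 hr at 37 C. Viability was measured as ATP content by CellTiter-Glo luminescence.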

[7] = biological target: Nuclear receptor ROR-gamma (Homo sapiens) (UniProt P51449); experiment: qHTS assay to identify small molecule antagonists of the retinoid-related orphan receptor gamma (ROR-gamma) signaling pathway (AID 1159521; active means well fitted curve in the direction sought with a large enough effect in the repeat runs; an effect the other way counts as inactive or inconclusive; further: nearly all actives have a fitted effect of over 50% in size; further: potency means the concentration at half of the fitted maximal effect)
Method in brief: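 CHO Tet-on RORγ, RORE-luc reporter. Cpd 2 h pre-incubation, then dox hyclate 1 uM final, 16 h, 37 C/5% CO2. ONE-Glo luminescence; decrease = antagonist.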

[8] = qHTS assay to identify small molecule agonists of the AP-1 signaling pathway (AID 1159526)
[9] = qHTS assay to identify small molecule agonists of the AP-1 signaling pathway - cell viability counter screen (AID 1159525); further: nearly all actives have a fitted effect of over 55% in size
Method in brief: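 Same-well cytotoxicity counter screen of the Tox21 10K library in ME-180 cells. The readout is ATP-dependent luminescence after 5 h compound treatment. Data are normalised to DMSO and tetra n-octyl ammonium bromide controls.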

[10] = qHTS assay to identify small molecule agonists of the endoplasmic reticulum stress response signaling pathway - cell viability counter screen (AID 1159517)
Method in brief: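 Steps: seed 1,500 ESRE-bla HeLa cells per well; incubate overnight at 37 C, 5% CO2; add compounds in DMSO for 5 hr; run FRET substrate 2 hr RT; add CellTiter-Glo, wait 30 min, read luminescence.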

Measured: Potency

Cc1ccc(Nc2ccc(O)c3c2C(=O)c2ccccc2C3=O)cc1
inactive: [1] | [2] | [3] | [4] | [5] | [6] | [7] | [8]

Nc1nc2c(ncn2CCC(CO)CO)c(=O)[nH]1
inactive: [1] | [2] | [3] | [4] | [5] | [6] | [8]

C/C=C1\C(=O)C[C@H]2[C@@H]3CCC4=CC(=O)CC[C@]4(C)[C@H]3CC[C@]12C
inactive: [1] | [2] | [3] | [4] | [5] | [7] | [9] | [8]

CCCCOCC(C)OCC(C)O (centres undefined)
inactive: [1] | [2] | [3] | [4] | [5] | [6] | [7] | [9] | [8]

O=C(O)Cc1cc(I)c(Oc2cc(I)c(O)c(I)c2)c(I)c1
inactive: [1] | [3] | [4] | [5] | [6] | [9] | [8]

CSc1ccc(C=O)cc1
inactive: [2] | [3] | [4] | [5] | [6] | [7] | [9] | [8]

CN(C)C(=O)Nc1ccccc1
inactive: [1] | [2] | [3] | [4] | [5] | [6] | [9] | [8]

C[C@H](O)C(=O)Nc1c(I)c(C(=O)NC(CO)CO)c(I)c(C(=O)NC(CO)CO)c1I
inactive: [1] | [2] | [3] | [4] | [5] | [6] | [7] | [9] | [8]

CC(=O)N[C@@H](CCC(N)=O)C(=O)O
inactive: [1] | [3] | [4] | [5] | [7] | [9] | [8]

CCCCCOC(=O)Nc1nc(=O)n([C@@H]2O[C@H](C)[C@@H](O)[C@H]2O)cc1F
inactive: [1] | [2] | [3] | [4] | [5] | [6] | [9] | [8]
active: [7] 11.9 µM

CCCCCCC(CCCCCCCCCCC(=O)OCC(COC(C)=O)OC(C)=O)OC(C)=O (centres undefined)
inactive: [1] | [2] | [3] | [4] | [5] | [6] | [7] | [9] | [8]

CCCCC1CCCCC(=O)O1 (centres undefined)
inactive: [1] | [2] | [3] | [4] | [5] | [6] | [7] | [9] | [8]

COc1ccc(NC(C)=O)cc1
inactive: [1] | [2] | [3] | [4] | [5] | [6] | [7] | [9] | [8]

CCN1CCCC(OC(=O)C(c2ccccc2)c2ccccc2)C1 (centres undefined)
inactive: [1] | [2] | [3] | [4] | [5] | [6] | [9] | [8]

NC(CS)C(=O)O (centres undefined)
inactive: [1] | [3] | [4] | [5] | [6] | [9] | [8]

Oc1ccc2c(c1)OC[C@@H](N1CCC(O)(c3ccc(F)cc3)CC1)[C@H]2O
inactive: [1] | [3] | [4] | [5] | [6] | [7] | [9] | [8]

Cc1nc(-c2ccc(OCC(C)C)c(C#N)c2)sc1C(=O)O
inactive: [1] | [2] | [4] | [5] | [10] | [6] | [9] | [8]

O=C(O)C(O)[C@H](O)[C@@H](O)[C@H](O)[C@H](O)CO (some centres undefined)
inactive: [1] | [2] | [4] | [5] | [10] | [6] | [7] | [9] | [8]

C=CC(=O)OCCCCCC
inactive: [1] | [2] | [4] | [5] | [10] | [6] | [9] | [8]

COC(=O)CCCC(=O)O
inactive: [1] | [2] | [4] | [5] | [10] | [6] | [7] | [9] | [8]

Cc1ccccc1C(=O)O
inactive: [1] | [4] | [5] | [6] | [7] | [9] | [8]

CCCC(C)CO (centres undefined)
inactive: [1] | [2] | [4] | [5] | [6] | [7] | [9] | [8]

[O-][N+](=Nc1ccccc1)c1ccccc1
inactive: [1] | [2] | [4] | [5] | [6] | [7] | [8]

CC(CCO)CCCC(C)(C)O (centres undefined)
inactive: [1] | [2] | [4] | [5] | [10] | [6] | [9] | [8]

NS(=O)(=O)c1cc(C2(O)NC(=O)c3ccccc32)ccc1Cl (centres undefined)
inactive: [1] | [2] | [4] | [5] | [10] | [6] | [9] | [8]

CCCCCN(CCCCC)C(=O)C(CCC(=O)O)NC(=O)c1ccc(Cl)c(Cl)c1 (centres undefined)
inactive: [1] | [2] | [4] | [5] | [10] | [6] | [7] | [9] | [8]

CCCCCCCCC=O
inactive: [1] | [2] | [4] | [5] | [6] | [9] | [8]

CC(=O)c1ccc(C)cc1
inactive: [1] | [4] | [5] | [6] | [7] | [8]

O=C(O)c1ccc[n+]([O-])c1
inactive: [1] | [4] | [5] | [10] | [6] | [7] | [9] | [8]

CCN1CCCC1CNC(=O)c1cc(S(N)(=O)=O)ccc1OC (centres undefined)
active: [7] 54.5 µM
inactive: [1] | [2] | [4] | [5] | [10] | [9] | [8]

CCCCc1ccc(N)cc1
inactive: [1] | [2] | [4] | [5] | [10] | [6] | [7] | [9] | [8]

CCCC=O
inactive: [1] | [2] | [4] | [5] | [10] | [6] | [9] | [8]

NS(=O)(=O)c1cc2c(cc1C(F)(F)F)NC(Cc1ccccc1)NS2(=O)=O (centres undefined)
inactive: [1] | [2] | [4] | [5] | [10] | [6] | [7] | [9] | [8]

NCCNC(=O)c1ccc(Cl)cn1
inactive: [1] | [4] | [5] | [10] | [7] | [9] | [8]

OCC(CO)(CO)COCC(CO)(CO)CO
inactive: [1] | [2] | [4] | [5] | [10] | [6] | [9] | [8]

O=C(O)/C=C/c1ccc(/C=C/C(=O)O)cc1
inactive: [1] | [2] | [4] | [5] | [10] | [6] | [7] | [8]

O=C(O)c1ccccc1S
inactive: [1] | [2] | [4] | [5] | [10] | [6] | [7] | [8]

COc1cc(CCC(C)=O)ccc1O
inactive: [1] | [2] | [4] | [5] | [10] | [7] | [9] | [8]

Cc1ccc(N)cc1[N+](=O)[O-]
inactive: [1] | [2] | [4] | [5] | [10] | [7] | [9] | [8]

CC(C)c1cccc(C(C)C)c1N
inactive: [1] | [2] | [4] | [5] | [10] | [6] | [7] | [9] | [8]

CC(C)c1cccc(O)c1
inactive: [1] | [2] | [4] | [5] | [10] | [6] | [7] | [9] | [8]

COc1cc(C(=O)N2CCOCC2)cc(OC)c1OC
inactive: [1] | [2] | [4] | [5] | [10] | [6] | [7] | [9] | [8]

CCCCCCCCCCC1CO1 (centres undefined)
inactive: [1] | [2] | [4] | [5] | [10] | [6] | [9] | [8]

CC(C)CCCCCCN
inactive: [1] | [2] | [4] | [5] | [6] | [7] | [9] | [8]

COC(C(=O)O)c1ccccc1 (centres undefined)
inactive: [1] | [2] | [4] | [5] | [10] | [6] | [7] | [9] | [8]

NC(=O)c1ncn([C@@H]2O[C@H](CO)[C@@H](O)[C@H]2O)c1O
inactive: [1] | [2] | [4] | [5] | [10] | [6] | [9] | [8]

CC(=O)NC(Cc1ccccc1)C(=O)O (centres undefined)
inactive: [1] | [4] | [5] | [10] | [9] | [8]

C=C(C)[C@H]1CC=C(C)CC1
inactive: [1] | [2] | [4] | [5] | [10] | [6] | [9] | [8]

CCCc1ccccc1O
inactive: [1] | [4] | [5] | [10] | [7] | [9] | [8]

CN(C)C(=O)C(CCN1CCC(O)(c2ccc(Cl)cc2)CC1)(c1ccccc1)c1ccccc1
inactive: [4] | [5] | [6] | [7] | [9] | [8]

CC(C)[C@H](N)C(=O)OCCOCn1cnc2c(=O)[nH]c(N)nc21
inactive: [1] | [4] | [5] | [10] | [6] | [7] | [9] | [8]

C=C(C)C1CC=C(C)C(O)C1 (centres undefined)
inactive: [1] | [2] | [4] | [5] | [10] | [6] | [8]

CC/C=C\C#N
inactive: [1] | [2] | [4] | [5] | [10] | [6] | [7] | [8]

OCc1ccccn1
inactive: [4] | [5] | [10] | [6] | [7] | [8]

Source: PubChem BioAssay (Tox21)
